For 39 sequences, binding signal results are on record in paper doi:10.1101/2024.03.05.583629.

In this assay the target is pT7_6His-AlfaTag-ZIF268 (human, UniProt P18146 335-423). The assay can be described thus: PADIT-seq. Conditions: dsDNA, one strand shown.
As for “CTCGAGGATATCAAGATCTGGCCTCGGCGCGTGGTTTGGAACCTCTAGCTAGCCGACTCACTATAGGGATAATCGCCCTGAGCAAAGACC”, the binding signal came to 0.236 ± 0.101 log2FC.

In the case of “CTCGAGGATATCAAGATCTGGCCTCGGCGCGGCGGCGGGAACCTCTAGCTAGCCGACTCACTATAGGGATAATCGCCCTGAGCAAAGACC”, the binding signal turned out to be 0.141 ± 0.11 log2FC.

“CTCGAGGATATCAAGATCTGGCCTCGGCCCCCCACGCGGAACCTCTAGCTAGCCGACTCACTATAGGGATAATCGCCCTGAGCAAAGACC” registered a binding signal of 0.155 ± 0.108 log2FC.

For the sequence “CTCGAGGATATCAAGATCTGGCCTCGGCGGATGGGCGGGAACCTCTAGCTAGCCGACTCACTATAGGGATAATCGCCCTGAGCAAAGACC”, the binding signal amounted to 0.0532 ± 0.0937 log2FC.

Regarding “CTCGAGGATATCAAGATCTGGCCTCGGCCGCCCACCAGGAACCTCTAGCTAGCCGACTCACTATAGGGATAATCGCCCTGAGCAAAGACC”, the binding signal worked out at 0.0728 ± 0.0981 log2FC.

In turn, “CTCGAGGATATCAAGATCTGGCCTCGGCGCGGTGGCGGGAACCTCTAGCTAGCCGACTCACTATAGGGATAATCGCCCTGAGCAAAGACC” registered a binding signal of 0.175 ± 0.118 log2FC.

With “CTCGAGGATATCAAGATCTGGCCTCGGCGCGTGGGCCGGAACCTCTAGCTAGCCGACTCACTATAGGGATAATCGCCCTGAGCAAAGACC”, the binding signal was found to be 2.26 ± 0.0976 log2FC.

“CTCGAGGATATCAAGATCTGGCCTCGGCCGCCCAGACGGAACCTCTAGCTAGCCGACTCACTATAGGGATAATCGCCCTGAGCAAAGACC” displayed a binding signal of 0.0722 ± 0.0958 log2FC.

As for “CTCGAGGATATCAAGATCTGGCCTCGGCGCGTGGCGTGGAACCTCTAGCTAGCCGACTCACTATAGGGATAATCGCCCTGAGCAAAGACC”, the binding signal turned out to be 0.0995 ± 0.108 log2FC.

For “CTCGAGGATATCAAGATCTGGCCTCGGCGCGTGGGGCGGAACCTCTAGCTAGCCGACTCACTATAGGGATAATCGCCCTGAGCAAAGACC”, the binding signal stood at 0.735 ± 0.107 log2FC.

As to “CTCGAGGATATCAAGATCTGGCCTCGGCGCGAAAGCGGGAACCTCTAGCTAGCCGACTCACTATAGGGATAATCGCCCTGAGCAAAGACC”, the binding signal came to 0.0239 ± 0.114 log2FC.

Regarding “CTCGAGGATATCAAGATCTGGCCTCGGCGCGTGGTGCGGAACCTCTAGCTAGCCGACTCACTATAGGGATAATCGCCCTGAGCAAAGACC”, the binding signal was determined as 0.41 ± 0.0906 log2FC.

Turning to “CTCGAGGATATCAAGATCTGGCCTCGGCCGCCCACCTGGAACCTCTAGCTAGCCGACTCACTATAGGGATAATCGCCCTGAGCAAAGACC”, the binding signal was 0.259 ± 0.108 log2FC.

The sequence “CTCGAGGATATCAAGATCTGGCCTCGGCCGCGGCCGCGGAACCTCTAGCTAGCCGACTCACTATAGGGATAATCGCCCTGAGCAAAGACC” displayed a binding signal of 0.0714 ± 0.102 log2FC.

Turning to “CTCGAGGATATCAAGATCTGGCCTCGGCAAGTGGGCGGGAACCTCTAGCTAGCCGACTCACTATAGGGATAATCGCCCTGAGCAAAGACC”, the binding signal turned out to be 2.06 ± 0.0801 log2FC.

The sequence “CTCGAGGATATCAAGATCTGGCCTCGGCCTCCCACGCGGAACCTCTAGCTAGCCGACTCACTATAGGGATAATCGCCCTGAGCAAAGACC” displayed a binding signal of 1.28 ± 0.0958 log2FC.

The sequence “CTCGAGGATATCAAGATCTGGCCTCGGCGCGTGGGGAGGAACCTCTAGCTAGCCGACTCACTATAGGGATAATCGCCCTGAGCAAAGACC” displayed a binding signal of 0.871 ± 0.0966 log2FC.

Regarding “CTCGAGGATATCAAGATCTGGCCTCGGCCGCCCAAGGGGAACCTCTAGCTAGCCGACTCACTATAGGGATAATCGCCCTGAGCAAAGACC”, the binding signal stood at 0.0235 ± 0.109 log2FC.

“CTCGAGGATATCAAGATCTGGCCTCGGCCGGTGGGCGGGAACCTCTAGCTAGCCGACTCACTATAGGGATAATCGCCCTGAGCAAAGACC” returned a binding signal of 1.3 ± 0.0687 log2FC.

Sequence “CTCGAGGATATCAAGATCTGGCCTCGGCGCGTGGGACGGAACCTCTAGCTAGCCGACTCACTATAGGGATAATCGCCCTGAGCAAAGACC” yielded a binding signal of 1.73 ± 0.101 log2FC.

“CTCGAGGATATCAAGATCTGGCCTCGGCGCGTGGGAGGGAACCTCTAGCTAGCCGACTCACTATAGGGATAATCGCCCTGAGCAAAGACC” returned a binding signal of 3.65 ± 0.0848 log2FC.

In turn, “CTCGAGGATATCAAGATCTGGCCTCGGCGCGTAGGCGGGAACCTCTAGCTAGCCGACTCACTATAGGGATAATCGCCCTGAGCAAAGACC” registered a binding signal of 3.65 ± 0.0875 log2FC.

“CTCGAGGATATCAAGATCTGGCCTCGGCGCGTGTGCGGGAACCTCTAGCTAGCCGACTCACTATAGGGATAATCGCCCTGAGCAAAGACC” gave a binding signal of 0.312 ± 0.112 log2FC.

In turn, “CTCGAGGATATCAAGATCTGGCCTCGGCCGCCCACACGGAACCTCTAGCTAGCCGACTCACTATAGGGATAATCGCCCTGAGCAAAGACC” yielded a binding signal of 1.63 ± 0.0957 log2FC.

As to “CTCGAGGATATCAAGATCTGGCCTCGGCCGCCCACGGGGAACCTCTAGCTAGCCGACTCACTATAGGGATAATCGCCCTGAGCAAAGACC”, the binding signal was found to be 1.11 ± 0.0917 log2FC.

The sequence “CTCGAGGATATCAAGATCTGGCCTCGGCCGCATGCGCGGAACCTCTAGCTAGCCGACTCACTATAGGGATAATCGCCCTGAGCAAAGACC” had a binding signal of 0.0876 ± 0.0884 log2FC.

For the sequence “CTCGAGGATATCAAGATCTGGCCTCGGCATACCACGCGGAACCTCTAGCTAGCCGACTCACTATAGGGATAATCGCCCTGAGCAAAGACC”, the binding signal was 0.123 ± 0.0818 log2FC.

Consider “CTCGAGGATATCAAGATCTGGCCTCGGCGCGTGGGCGGGAACCTCTAGCTAGCCGACTCACTATAGGGATAATCGCCCTGAGCAAAGACC”, for which the binding signal was 4.32 ± 0.0557 log2FC.

As for “CTCGAGGATATCAAGATCTGGCCTCGGCGCGTGGCTCGGAACCTCTAGCTAGCCGACTCACTATAGGGATAATCGCCCTGAGCAAAGACC”, the binding signal is 0.122 ± 0.1 log2FC.

As for “CTCGAGGATATCAAGATCTGGCCTCGGCGCGTGGTAGGGAACCTCTAGCTAGCCGACTCACTATAGGGATAATCGCCCTGAGCAAAGACC”, the binding signal is 0.402 ± 0.089 log2FC.

As to “CTCGAGGATATCAAGATCTGGCCTCGGCCGCGGTCGCGGAACCTCTAGCTAGCCGACTCACTATAGGGATAATCGCCCTGAGCAAAGACC”, the binding signal was 0.00429 ± 0.0911 log2FC.

Sequence “CTCGAGGATATCAAGATCTGGCCTCGGCGCGTGGGTAGGAACCTCTAGCTAGCCGACTCACTATAGGGATAATCGCCCTGAGCAAAGACC” had a binding signal of 1.97 ± 0.0958 log2FC.

Consider “CTCGAGGATATCAAGATCTGGCCTCGGCGCGTGGACGGGAACCTCTAGCTAGCCGACTCACTATAGGGATAATCGCCCTGAGCAAAGACC”, for which the binding signal came out at 0.177 ± 0.113 log2FC.

Sequence “CTCGAGGATATCAAGATCTGGCCTCGGCCACCCACGCGGAACCTCTAGCTAGCCGACTCACTATAGGGATAATCGCCCTGAGCAAAGACC” had a binding signal of 2.1 ± 0.135 log2FC.

“CTCGAGGATATCAAGATCTGGCCTCGGCGCGTGGCTAGGAACCTCTAGCTAGCCGACTCACTATAGGGATAATCGCCCTGAGCAAAGACC” came in with a binding signal of 0.021 ± 0.107 log2FC.

In turn, “CTCGAGGATATCAAGATCTGGCCTCGGCGCGTGGTCTGGAACCTCTAGCTAGCCGACTCACTATAGGGATAATCGCCCTGAGCAAAGACC” gave a binding signal of 0.117 ± 0.101 log2FC.

For the sequence “CTCGAGGATATCAAGATCTGGCCTCGGCCGCCCAGATGGAACCTCTAGCTAGCCGACTCACTATAGGGATAATCGCCCTGAGCAAAGACC”, the binding signal came to 0.0137 ± 0.113 log2FC.

The sequence “CTCGAGGATATCAAGATCTGGCCTCGGCGCGTGGGCAGGAACCTCTAGCTAGCCGACTCACTATAGGGATAATCGCCCTGAGCAAAGACC” gave a binding signal of 2.8 ± 0.0823 log2FC.

The sequence “CTCGAGGATATCAAGATCTGGCCTCGGCGCGCCCGCGGGAACCTCTAGCTAGCCGACTCACTATAGGGATAATCGCCCTGAGCAAAGACC” registered a binding signal of 0.783 ± 0.131 log2FC.
